The record followed here is PubChem BioAssay AID1259422 (The Scripps Research Institute Molecular Screening Center, 2018).

As a reminder, the inhibition is the relative decrease from the control value, in per cent.

The campaign covered roughly 640,000 compounds. About 9,300 (1.5%) were called active. Rule as the data show it: active = inhibition above about 32%; inactive = the rest. The full list was thinned out, with actives kept by preference.

A short description of the assay: TEAD-YAP interaction inhibition, primary screen, TEAD-YAP interaction inhibitor project, luminescence, HEK-TIYL cells (AID 1259422).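 Also: 0% = median of test compound wells and 100% = reference inhibitor wells.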 The note with it: TEAD-Gal4/YAP UAS-luciferase luminescence, at 9.12 µM, stronger effect = higher value.
With `CCCCCCc1cc2cc(-c3cn4c(n3)sc3cc(Cl)ccc34)c(=O)oc2cc1O`, the inhibition is -3.76% (inactive).
With `CCCNc1cc(CC)nc2c3c(C)cc(C)nc3nn12` the figure was -5.94% (inactive).
As to `Cc1ccccc1C(=O)Nc1ccc(Br)c(Cl)c1`, the inhibition is -77.6% (inactive).
The figure for `O=C(Cc1ccsc1)N1CCC[C@@H]2CN(C/C=C/c3ccccc3)CC[C@H]21` is -4.71% (inactive).
With `N#CC(C#N)=C1SCC(=O)N1c1ccc(F)cc1` the figure was -0.92% (inactive).
The figure for `O=C(/C=C/c1cccs1)N1CC[C@@H]2[C@H](CCCN2C(=O)c2ccc3[nH]ccc3c2)C1` is -4% (inactive); for `c1ccc(-n2ncc3c(N4CCCC4)ncnc32)cc1` it is 37.8% (active); for `COCCNc1c(-c2ccc(Cl)cc2)c(=O)c1=O` it is -4.73% (inactive).
Consider `O=C(c1cc(-c2ccc(O)cc2)on1)N1CCOCC1`, for which the inhibition is 50.7% (active).
As to `COc1ccccc1C1C2=C(COC2=O)Nc2c1c(=O)n(C)c(=O)n2C` (stereo not given), the inhibition was 6.62% (inactive).
`CCC(=O)Nc1ccc(NC(=O)COc2ccc(Br)cc2)cc1C`: the inhibition was 0.24% (inactive).
With `CN(C)CCNc1nc2c(c(=O)n(C)c(=O)n2C)n1Cc1ccc(F)cc1` the figure was 10.5% (inactive); with `O=C(Nc1ccccc1F)c1cnc(N2CCN(c3ncccn3)CC2)c2ccccc12`, 25.2% (inactive).
Consider `FC(F)(F)c1cccc(CNc2nc(Nc3ccc(N4CCOCC4)cc3)nc3c2ncn3-c2ccsc2)c1`, for which the inhibition was -6.95% (inactive).
Consider `Cc1cnc(Nc2ccncc2)nc1Nc1ccc(Oc2ccccc2)cc1`, for which the inhibition is 45.7% (active).
For the molecule `CCOC(=O)c1c(-c2ccc(Br)cc2)csc1NC(=O)COC`, the inhibition is -10.8% (inactive).
With `NS(=O)(=O)c1ccc(C(=O)OCc2cccc(Cl)c2Cl)cc1` the figure was 8.02% (inactive).
With `O=C(/C=C/c1ccc2c(c1)OCCO2)c1ccc(O)cc1` the figure was 63.9% (active); with `O=[N+]([O-])c1ccc(NC(=S)Nc2ccc(Br)cn2)cc1`, 2.08% (inactive); with `CCOCC(=O)NCc1ccc2c(c1)cc(C)n2C`, -6.23% (inactive).
With `Cc1ccnc(NC(c2ccc(O)cc2)c2ccc3ccc(C)nc3c2O)c1` (stereo not given) the figure was -16.1% (inactive); with `CN(C)c1ccc(/C=N/Nc2nc(-c3ccccc3)cs2)cc1`, -3.84% (inactive).
On to `NC(=O)Cn1c(=O)n(CCCCC(=O)NCc2ccccc2Cl)c(=O)c2ccccc21`, for which the inhibition was 2.5% (inactive).
The figure for `CCS(=O)(=O)N1CCN(C(=O)c2ccccc2Cl)CC1` is -4.13% (inactive); for `Cc1cccc(NC(=O)CC(C)(C)C)n1` it is -13.5% (inactive).
The figure for `COc1ccc2nc(N3CCC(NCc4cccc(F)c4F)CC3)nc(C)c2c1` is 5.35% (inactive); for `Cc1ccc(S(=O)(=O)Nc2ccc3oc(C)c(C(=O)NN)c3c2)cc1` it is 10.1% (inactive).
With `Cc1ccc(NC(=O)c2ccccc2Br)cc1C`, the inhibition is -49% (inactive).
As to `Cn1nccc1-c1cc(F)cc(-c2ccnc(Nc3ccc(-n4cnc(N5CCOCC5)n4)cc3)n2)c1`, the inhibition was 9.9% (inactive).
With `O=c1oc2ccccc2cc1-c1ccc(Cl)cc1` the figure was -27% (inactive); with `NC1=NC(=O)/C(=C\c2ccc3ncccc3c2)S1`, 52.6% (active); with `Cn1cc(S(=O)(=O)N2CCCC2)cc1C(=O)N1CCC(Cc2ccccc2)CC1`, -7.23% (inactive).
With `CCN1CCN(S(=O)(=O)c2ccc(F)c(C(=O)Nc3cccc(C)c3C)c2)CC1` the figure was 3.75% (inactive); with `CCN(CC)c1ccc2cc(-c3nc4ccccc4[nH]3)c(=N)oc2c1`, 76.8% (active).
With `c1ccc(CNc2nc3ccccc3n2CCOc2ccccc2)cc1` the figure was -21.7% (inactive).
Regarding `COc1ccc2nc(NC(=O)c3ccccc3OC)sc2c1`, the inhibition is 5.95% (inactive).
The figure for `CC(=O)c1cc(Cl)cc(Cl)c1O` is -4.24% (inactive); for `O=S(=O)(c1ccc(F)c(Cl)c1)N1CCC(Cn2cnc3ccccc32)CC1` it is 7.12% (inactive); for `NC(=O)c1sc2nc(C34CC5CC(CC(C5)C3)C4)ccc2c1N` it is -1.93% (inactive).
With `COc1ccc(-c2nnc(SCC(=O)NC(=O)NCc3ccco3)o2)cc1OC` the figure was 12.3% (inactive); with `c1c2c(cc3sc(N4CCCCC4)nc13)OCCO2`, 80.9% (active); with `COc1ccccc1-c1cc(C(F)(F)F)nc(S(=O)(=O)CCCC(=O)Nc2sc(C(N)=O)c(C)c2C(=O)OC(C)C)n1`, -2.08% (inactive).
With `Cn1c(=O)n(Cc2ccc(F)cc2)c(=O)c2c1nc1oc(C(C)(C)C)cn12`, the inhibition was -6.69% (inactive).
The figure for `CC(=O)Oc1ccc(N(C(C)=O)S(=O)(=O)c2c(C)cc(C)cc2C)cc1` is -4.17% (inactive).
With `Nc1c(C(=O)O)cnn1-c1ccccc1` the figure was 35.4% (active).
In the case of `Cc1cccc2c1[nH]c1nc(N/N=C\c3ccc(O)cc3)nnc12`, the inhibition was -16.6% (inactive).
For `Fc1ccc(Nc2nc(NCC3CCCO3)c3ccccc3n2)cc1` (stereo not given), the inhibition is 42.1% (active).
For `CCCCC(CC)CNS(=O)(=O)c1ccc2c(c1)n(C)c(=O)c(=O)n2C` (stereo not given), the inhibition was -13.6% (inactive).
The figure for `O=C(Nc1c(C(=O)N2CCC(Cc3ccccc3)CC2)cnn1-c1ccccc1)c1ccco1` is -7.49% (inactive); for `Cc1ccc(OCc2nn3c(Cn4cnc5ccccc54)nnc3s2)cc1` it is 32.3% (active); for `O=C(Cn1c(SCC(=O)N2CCCC2)nc2ccccc21)NC1CCCC1` it is 3.72% (inactive).
With `O=C(NCCc1ccccc1)c1cc(Sc2ccccc2Cl)nc2ccccc12` the figure was -11.2% (inactive).
The figure for `COc1cccc(-c2nc3ccccc3c(=O)n2NC(=O)c2cccc(C)c2)c1` is 5.37% (inactive).
As to `Cc1nc2ccc(C(=O)OCC(=O)c3ccc([N+](=O)[O-])cc3)cc2nc1C`, the inhibition is 3.04% (inactive).
The figure for `Cc1cc(N2CCCC2)nc(N2CCN(C(=O)c3ccccc3Cl)CC2)n1` is 33.1% (active).
With `COc1cccc(CC2=NOC(C(=O)NC(C)Cc3ccsc3)C2)c1` (stereo not given) the figure was -35% (inactive).
With `O=c1c2c(nc3n1CCCCC3)sc1c(O)cccc12`, the inhibition was 92.2% (active).
On to `CCC(CO)Nc1ccc2ncc(-c3cccc(F)c3)n2n1` (stereo not given), for which the inhibition was 5.85% (inactive).
`OCCNC1CCCc2c1[nH]c1ccc(-c3ccccc3)cc21` (stereo not given): the inhibition was -12.6% (inactive).
With `Cc1cccc(Cn2c(NCc3ccc4c(c3)OCO4)nc3c2c(=O)n(C)c(=O)n3C)c1` the figure was 3.24% (inactive); with `O=C1CC(=O)Nc2cc(S(=O)(=O)N3CCCc4ccccc43)ccc2N1`, 5.24% (inactive); with `OCCCNc1ccc2ncc(-c3ccc(N4CCOCC4)cc3)n2n1`, 19.8% (inactive).
With `COc1cccc(/C=N/Nc2ncc(C(F)(F)F)cc2Cl)c1O` the figure was 49.5% (active); with `COc1ccc(NC(=S)Nc2ccc(OC)cc2)cc1`, -17.9% (inactive).
With `CCN(c1cccc(C)c1)S(=O)(=O)c1cc(C(=O)Nc2ccc(Oc3ccccc3)cc2)ccc1F` the figure was 35.4% (active); with `O=C(Cc1c(F)cccc1Cl)Nc1ccc(Cl)cn1`, -7.57% (inactive).
Regarding `O=C(NCCc1ccccc1)c1csc(Nc2ccccc2)n1`, the inhibition is -24.6% (inactive).
With `Brc1ccc2nc(-c3cccs3)cn2c1` the figure was 37.5% (active); with `Cc1cccc(C)c1-n1c(N)c(C(=O)Nc2cccc(Cl)c2)sc1=S`, -13.7% (inactive).
The figure for `COc1cc(OC)cc(C(=O)Nc2cc(C(=O)Nc3ccc(OC)c(OC)c3)ccc2N2CC3CC(C2)c2cccc(=O)n2C3)c1` (stereo not given) is -0.12% (inactive); for `N#CC(C#N)=Cc1ccc(N2CCN(Cc3ccccc3)CC2)c([N+](=O)[O-])c1` it is 4.11% (inactive).
The figure for `COC(=O)NCC(C)OC(=O)Nc1ccc(C)cc1` (stereo not given) is -12.2% (inactive); for `CCOC(=O)c1c(NC(=O)c2ccccc2)sc(C(=O)Nc2ccccc2OC)c1C` it is 0.4% (inactive); for `COCCNc1cc(-c2cncc(-c3ccc(F)cc3)c2)nc(C)n1` it is -1.76% (inactive).
Take `COc1cc(Nc2nc(Nc3cccc(N(C)C)c3)nc3nc[nH]c23)cc(OC)c1OC`: the inhibition was 46% (active).
The figure for `Cc1ccc(S(=O)(=O)N(CC(=O)N2CCCC2)c2ccc(Cl)cc2C)cc1` is 2.4% (inactive).
In the case of `Nc1c(C(=O)c2ccc(Br)cc2)sc2nc3c(cc12)CCCC3`, the inhibition was -11.1% (inactive).
For the molecule `CCN(CC)CCNC(=O)c1ccc2c(=O)n(CCN(CC)CC)c(=S)[nH]c2c1`, the inhibition is 18.8% (inactive).
With `CCn1c(=O)c2ccccc2n2c(SCC(=O)N(C)C3CCCCC3)nnc12` the figure was -7.16% (inactive); with `COc1ccc(-c2nc(NCCOc3ccccc3)nc(OC)n2)cc1`, -21.8% (inactive).
In the case of `COc1ccc(Cl)cc1NC(=O)C(=O)Nc1ccc2nc3n(c(=O)c2c1)CCCCC3`, the inhibition was 0.92% (inactive).
With `COc1ccc(CNC(=O)Nc2ccc(OC)cc2OC)cc1` the figure was 0.36% (inactive); with `Cc1nc(CC(=O)N2CCC(N3CCC(C(=O)N4CCOCC4)CC3)CC2)cs1`, -4.91% (inactive); with `CC(=O)C(C(C)=O)c1cc(Nc2ccc(C)cc2)c2c3c(onc13)-c1ccccc1C2=O`, 3.02% (inactive).
With `Oc1c(C(Nc2ccccn2)c2ccc(OC(F)F)cc2)ccc2cccnc12` (stereo not given) the figure was 70.2% (active).
In the case of `CCOc1ccccc1C1C(C(=O)OC)=C(C)NC2=C1C(=O)CC(c1ccccc1)C2` (stereo not given), the inhibition is -5.16% (inactive).
The figure for `Clc1ccc(-n2ncc3c(NC4CCCCC4)ncnc32)cc1` is 10.8% (inactive).
As to `COc1ccc(-c2cnn3c(N4CCOCC4)ccnc23)c(OC)c1`, the inhibition was -6.8% (inactive).
`COc1ccc(Cl)cc1Nc1nc(N2CCOCC2)c2ccccc2n1`: the inhibition is 15.6% (inactive).
With `Oc1c(CN2CCCC2)cc(COCc2ccccc2)c2cccnc12` the figure was 63% (active); with `CCCOc1ccc(/C(O)=C2/C(=O)C(=O)N(CCN3CCOCC3)C2c2ccc(F)cc2)cc1C` (stereo not given), -9.41% (inactive).
With `COc1ccc(Cn2c(NCCO)nc3c2c(=O)n(C)c(=O)n3C)cc1` the figure was 40.8% (active); with `COc1ccc(NC(=O)/C(=C\c2ccc3c(c2)OCO3)NC(=O)c2ccccc2Cl)c(OC)c1`, 21.2% (inactive); with `CSc1cccc(NC(=O)c2ncn[nH]2)c1`, 4.68% (inactive).
Turning to `c1cc(-c2ccc(OC3CCNCC3)cc2)cs1`, the inhibition was -27.5% (inactive).
